# Out of some 4,400 compounds screened, about 390 (8.9%) showed an effect of 50% or more. The entries come from a sample that favours strong results as a whole.
# System: Trypanosoma brucei
# Experiment: DNDI: Inhibition of Human African Trypanosomiasis, SBRI 427, in vitro at 2 ug.mL-1
# Assay type: functional
row,Compound,% inhibition
1,c1ccc2c(-c3nc(CNCc4ccncc4)co3)cccc2c1,6%
2,Oc1ccc(-c2nc(CNC3CCN(Cc4ccccc4)C3)co2)cc1 (stereo unspecified),33%
3,COc1ccc(-c2nc(CN3CCN(C(=O)C4CCCO4)CC3)co2)cc1 (stereo unspecified),9%
4,Cc1ccc(/C(=N/O)NC2CCCCC2)c(Oc2ccc(Cl)cc2)n1,22%
5,COc1cccc(CN/C(=N\O)c2cccnc2OC2CCC2)c1,-1%
6,COC(=O)C1CCN(/C(=N\O)c2cccnc2Oc2cccc3ccccc23)CC1,9%
7,Cc1cc(C)cc(CN/C(=N\O)c2cccnc2Oc2c(F)c(F)cc(F)c2F)c1,-3%
8,CCC(C)(C)N/C(=N\O)c1ccc(Oc2cccc3c2OC(C)(C)C3)nc1,11%
9,COCCN(Cc1coc(-c2ccc(OC)cc2)n1)C(C)C,-10%
10,COc1ccc(Oc2ncccc2/C(=N/O)N2CCCCC2)cc1,7%
11,O/N=C(/c1ccnc(Oc2ccc(Cl)cc2)c1)N1CCN(c2ccccc2)CC1,28%
12,CCC1CCCCN1Cc1coc(-c2cccc3ccccc23)n1 (stereo unspecified),84%
13,COCC(C)N/C(=N\O)c1cccnc1OCc1ccccc1F (stereo unspecified),-13%
14,CCN(CC)c1cccc(Oc2ncccc2/C(=N/O)NCC2CC2)c1,6%
15,O/N=C(/c1ccc(Oc2ccc(Cl)cc2)nc1)N1CCCCCC1,-7%
16,COc1ccccc1Oc1ncccc1/C(=N/O)N1C(C)CCCC1C (stereo unspecified),9%
17,CCOc1ccccc1-c1nc(CN(CC)c2cccc3ccccc23)co1,4%
18,O/N=C(\NCc1ccccc1F)c1cccnc1Oc1ccc(F)cc1,51%
19,Cc1ccccc1NCc1coc(-c2ccco2)n1,-2%
20,CCOc1ccccc1-c1nc(CN2CC[C@@H]3CCCC[C@@H]3C2)co1,16%
21,CSc1ccc(Oc2cc(/C(=N/O)NC3CCc4ccccc43)ccn2)cc1 (stereo unspecified),9%
22,CSc1ccc(Oc2cc(/C(=N/O)NC3CCC(C)CC3)ccn2)cc1 (stereo unspecified),9%
23,CCOc1ccccc1-c1nc(CNC(CC)COC)co1 (stereo unspecified),5%

row,Compound,% inhibition
1,COCCN/C(=N\O)c1ccnc(Oc2ccc(C)cc2C)c1,6%
2,CCOc1ccccc1-c1nc(CN(CCC#N)C2CCCCC2)co1,-4%
3,FC(F)(F)c1ccc(-c2nc(Cn3ccnc3-c3ccccc3)co2)cc1,-8%
4,CC(C)(C)c1ccc(-c2nc(CNC3CCN(Cc4ccccc4)C3)co2)cc1 (stereo unspecified),55%
5,Cc1ccc(/C(=N/O)NCCN2CCOCC2)c(OCc2ccccn2)n1,4%
6,CC1CCC(N/C(=N\O)c2ccnc(Oc3ccc(F)c(Cl)c3)c2)CC1 (stereo unspecified),42%
7,Cc1ccc(-c2nc(CNC34C[C@H]5C[C@@H](C3)C[C@@H](C4)C5)co2)cc1,90%
8,Fc1cccc(-c2nc(CN3CCCCCC3)co2)c1,5%
9,O/N=C(/c1cccnc1Oc1ccc(F)cc1)N1Cc2ccccc2C1,4%
10,C#CC(CC)(CC)NCc1coc(-c2cccs2)n1,-2%
11,CSc1ccccc1Oc1ncccc1/C(=N/O)N1CCN(c2ccccc2)CC1,22%
12,Cc1cc(Oc2nc(C)ccc2/C(=N/O)N2CCN(c3ccccc3)CC2)cc(C(C)C)c1,5%
13,Cc1ccc(Oc2nc(C)ccc2/C(=N/O)NCc2cccs2)cc1,16%
14,N#CCCN(Cc1coc(-c2ccc(Br)cc2)n1)CC1CCCO1 (stereo unspecified),11%
15,CCCC(CCC)NCc1coc(-c2ccccc2Br)n1,-3%
16,COc1ccccc1Oc1ncccc1/C(=N/O)NCc1c(F)cccc1F,28%
17,Cc1ccccc1-c1nc(CN(C)C(C)c2ccccc2)co1 (stereo unspecified),13%
18,O/N=C(\NCc1ccncc1)c1ccc(Oc2cccc(F)c2)nc1,50%
19,Cc1ccc(Oc2nc(C)ccc2/C(=N/O)NC2CCCC2)c(C)c1,25%
20,CC(C)c1ccc(N/C(=N\O)c2cccnc2OCC(C)(C)C)cc1,14%
21,CCOc1ccccc1Oc1ncccc1/C(=N/O)NCCOC,13%
22,CC(C)N/C(=N\O)c1cccnc1Oc1ccccc1OCc1ccccc1,-14%
23,Cc1ccc(/C(=N/O)NCc2c(F)cccc2F)c(Oc2cc(Cl)ccc2Cl)n1,35%

row,Compound,% inhibition
1,CC(NCc1coc(-c2cccc3ccccc23)n1)c1ccccc1 (stereo unspecified),26%
2,CCN(CC)Cc1coc(-c2cccc(OC)c2)n1,11%
3,Fc1ccccc1-c1nc(CNCC(F)(F)C(F)(F)F)co1,21%
4,COc1cc(CNCc2coc(-c3ccc(C)cc3)n2)cc(OC)c1OC,9%
5,COc1cccc(CNCc2coc(-c3ccc(Cl)cc3Cl)n2)c1OC,6%
6,Cc1ccc(N2CCN(Cc3coc(-c4ccc(OC(F)(F)F)cc4)n3)CC2)cc1C,23%
7,CN(/C(=N\O)c1ccc(Oc2c(F)c(F)cc(F)c2F)nc1)C1CCCCC1,21%
8,COc1cc2c(cc1OC)C(C(C)C)N(Cc1coc(-c3ccccc3Cl)n1)CC2 (stereo unspecified),3%
9,CCOc1ccc(Oc2cc(/C(=N/O)NCC(C)(C)C)ccn2)cc1,43%
10,CC(C)c1ccc(N/C(=N\O)c2ccnc(Oc3ccc(F)c(Cl)c3)c2)cc1,0%
11,COc1ccccc1Oc1ncccc1/C(=N/O)Nc1ccccc1,62%
12,CC1CCC(N/C(=N\O)c2ccnc(Oc3cccc4cccnc34)c2)CC1 (stereo unspecified),95%
13,NCCc1cn(Cc2coc(-c3ccccc3Br)n2)cn1,-5%
14,Cc1ccccc1-c1nc(CNC23C[C@H]4C[C@@H](C2)C[C@@H](C3)C4)co1,49%
15,CCOc1cccc(-c2nc(CNCCN3CCCC3)co2)c1,-12%
16,O=[N+]([O-])c1ccc(N2CCN(Cc3coc(-c4cccc(F)c4)n3)CC2)cc1,-6%
17,COc1ccc(CCN(C)Cc2coc(-c3ccc(C(F)(F)F)cc3)n2)cc1OC,7%
18,CC1CC(C)CN(Cc2coc(-c3cccs3)n2)C1 (stereo unspecified),2%
19,O/N=C(\NCc1cccs1)c1cccnc1Oc1c(F)cccc1F,73%
20,CCOc1cccc(-c2nc(CNCCN3CCOCC3)co2)c1,-2%
21,Cc1cc(C)cc(Oc2ccc(/C(=N/O)NCC(C)(C)C)cn2)c1,98%
22,CCCC1=NCCN1Cc1coc(-c2cccc(OCC)c2)n1,2%
23,CCc1nccn1Cc1coc(-c2cccc(OC)c2)n1,-9%

row,Compound,% inhibition
1,CCCCN(CCC#N)Cc1coc(-c2ccc(C(C)(C)C)cc2)n1,3%
2,Cc1nccn1/C(=N\O)c1ccc(Oc2ccc(Cl)cc2)nc1,5%
3,CC(C)(C)c1ccc(CNCc2coc(-c3cccc4ccccc34)n2)cc1,-1%
4,Cc1ccc(/C(N)=N/O)c(Oc2cccc3ccc(C)nc23)n1,13%
5,Cc1ccccc1CN/C(=N\O)c1cccnc1Oc1cccc(C)c1C,85%
6,Cc1ccc(/C(N)=N/O)c(Oc2ccc(F)c(Cl)c2)n1,20%
7,CC(C)CN/C(=N\O)c1ccnc(Oc2ccc(Cl)cc2)c1,25%
8,C[C@H]1C(NCc2coc(-c3ccc(O)cc3)n2)C[C@@H]2C[C@H]1C2(C)C (stereo partly specified),101%
9,Cc1cccc(Oc2nc(C)ccc2/C(=N/O)NC2CCCCC2)c1,98%
10,CSc1ccc(Oc2nc(C)ccc2/C(=N/O)NCc2ccc(C)o2)cc1C,12%
11,CN(CCc1ccccc1)Cc1coc(-c2ccccc2Cl)n1,17%
12,CCOc1cccc(-c2nc(CN(C)Cc3cc(OC)c(OC)c(OC)c3)co2)c1,18%
13,O/N=C(\NC1CCc2ccccc21)c1cccnc1Oc1ccc(-n2cncn2)cc1 (stereo unspecified),31%
14,CSc1ccc(Oc2ncccc2/C(N)=N/O)cc1C,17%
15,O/N=C(/c1cccnc1Oc1c(F)cccc1F)N1CCC2CCCCC2C1 (stereo unspecified),-13%
16,CCCN(CC1CC1)/C(=N\O)c1ccc(C)nc1Oc1ccc(OC)cc1,30%
17,Cc1cccc(Oc2ccc(/C(=N/O)N(C)C3CCCCC3)cn2)c1,4%
18,COc1cccc(-c2nc(CN(C)C(C)(C)C)co2)c1,31%
19,c1csc(-c2nc(CN3CCCCCCC3)co2)c1,3%
20,CSc1ccccc1Oc1ncccc1/C(=N/O)NC1CCCC1,99%
21,CCc1ccc(Oc2ccc(/C(=N/O)NCC3CC3)cn2)cc1,99%
22,COCC(C)N/C(=N\O)c1ccnc(Oc2ccc(SC)cc2)c1 (stereo unspecified),86%
23,Cc1cc(C)cc(CN/C(=N\O)c2cccnc2OCC(C)(C)C)c1,-8%

row,Compound,% inhibition
1,COc1ccc(-c2nc(CNCc3cccc(C(F)(F)F)c3)co2)cc1,-13%
2,CC(NCc1coc(-c2cccs2)n1)C1CCCCC1 (stereo unspecified),-3%
3,Cc1cccc(Oc2ncccc2/C(=N/O)N(C)C2CCCCC2)c1C,-1%
4,COc1ccc(-c2nc(CN3CCc4ccccc4C3)co2)cc1,-8%
5,CCOc1ccc(-c2nc(CNC(C)C3CCCCC3)co2)cc1 (stereo unspecified),87%
6,CSCCN/C(=N\O)c1cccnc1Oc1c(F)cccc1F,78%
7,CC1CC(N/C(=N\O)c2cccnc2Oc2c(F)c(F)cc(F)c2F)CC(C)(C)C1 (stereo unspecified),-10%
8,Cc1ccc(/C(=N/O)N2CCSCC2)c(OCc2cccc(F)c2)n1,-17%
9,Cc1ccc(Oc2cc(/C(=N/O)N3CCCCCC3)ccn2)c(C)c1,98%
10,Cc1ccc(/C(=N/O)NCc2ccccc2)c(Oc2cccc(F)c2)n1,13%
11,CCOc1ccccc1-c1nc(CN(C)Cc2ccccc2)co1,4%
12,CCOc1ccccc1-c1nc(CNC2C[C@H]3CC[C@@H]2C3)co1 (stereo partly specified),28%
13,CCOc1ccccc1-c1nc(CNC2CCN(Cc3ccccc3)C2)co1 (stereo unspecified),6%
14,Cc1ccc(/C(=N/O)NCC2CC2)c(Oc2cc(Cl)ccc2Cl)n1,-4%
15,COCCN(/C(=N\O)c1ccc(C)nc1Oc1cccc(C)c1)C(C)C,23%
16,COc1ccc(CN/C(=N\O)c2cccnc2Oc2ccccc2OC)cc1,13%
17,CCOc1ccc(-c2nc(CNCc3cccc(OC)c3OC)co2)cc1,3%
18,C(=C\c1ccccc1)/CN1CCN(Cc2coc(-c3cccc4ccccc34)n2)CC1,19%
19,COc1ccccc1CN/C(=N\O)c1ccc(C)nc1Oc1ccc(Cl)cc1,3%

# — ChEMBL document CHEMBL1857833, “Screening and optimization of specific chemical series against human African Trypanosomiasis (HAT)”
